Compounds without any hit were thinned out: in the full panel of roughly 83,000, 20% have a hit.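 Single-concentration screen, 48 h exposure, 96-well plates. Endpoint: percent growth. Below 10 = active.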 Active and inactive are the calls of the source.
Experiments:
Experiment in all cases: NCI-60 one-dose screen, 48 h (100 = growth as untreated, 0 = no growth, -100 = all killed)
Conditions in all cases: 10 µM unless noted
[1] = system: SR leukemia
[2] = system: RPMI-8226 leukemia
[3] = system: OVCAR-8 ovarian
[4] = system: OVCAR-5 ovarian
[5] = system: OVCAR-4 ovarian
[6] = system: SK-OV-3 ovarian
[7] = system: IGROV1 ovarian
[8] = system: OVCAR-3 ovarian
[9] = system: HS 578T breast
[10] = system: NCI/ADR-RES ovarian

Measured: growth

COc1ccc2c(c1OC)CO[C@@H]2[C@H]1c2c(cc3c(c2OC)OCO3)CCN1S(=O)(=O)c1cn(C)cn1
active: [8] -35.3% | [10] 3.64%
inactive: [1] 23.7% | [2] 16.5% | [3] 20.4% | [4] 35.1% | [5] 51.5% | [6] 22.2% | [7] 24.7% | [9] 15.5%

Cc1ccc(Nn2c(SCC(=O)Nc3nc(-c4ccccc4)cs3)nc(C)c2C)cc1
inactive: [1] 72.6% | [2] 55.8% | [3] 55.5% | [4] 81.8% | [5] 32% | [6] 64.1% | [7] 86% | [8] 78.5% | [9] 106% | [10] 34.4%

O=c1scc(-c2ccc(C(F)(F)F)cc2)s1
inactive: [1] 89.9% | [2] 97.7% | [3] 94.7% | [4] 95.6% | [5] 76.8% | [6] 99.3% | [7] 72.6% | [8] 103% | [9] 92.1% | [10] 102%

Cc1nc2sc(C(=O)Nc3cccc(Br)c3)c(N)c2cc1C(O)c1ccccc1 (stereo not given)
inactive: [1] 13.4% | [2] 11.1% | [3] 20.8% | [4] 57% | [5] 70.5% | [6] 35.6% | [7] 32.1% | [9] 21% | [10] 11.7%
active: [8] 8.16%

N#Cc1c(-c2ccc(Cl)cc2)c(C#N)c2c(C#N)c(N)nn2c1N
inactive: [1] 69.5% | [2] 73.9% | [3] 88% | [4] 86.9% | [5] 82.4% | [6] 70.5% | [7] 74.1% | [8] 93.8% | [9] 79.4% | [10] 96.3%

CC1=C2[C@@H](CC1)[C@]1(C)O[C@@](C(C)C)(C[C@H]1OC(=O)[C@H](C)O)[C@H]2OC(=O)/C=C/c1ccccc1
inactive: [1] 71.9% | [2] 65.6% | [3] 10.2% | [4] 97.9% | [5] 81.7% | [6] 83.5% | [7] 97.4% | [8] 91.1%
active: [9] -2.45% | [10] 4.27%

CC(C)=CCCC(C)c1ccc(C)c2c1OCN(CCCCCO)C2 (stereo not given)
inactive: [1] 66.6% | [2] 76.7% | [3] 90.1% | [4] 87.4% | [5] 95.4% | [6] 88.8% | [7] 90.4% | [8] 99.7% | [9] 81.2% | [10] 75.9%

COc1ccc(C(=O)N2c3ccccc3Sc3ccccc32)c(OC)c1
active: [8] -28% | [10] -0.356%
inactive: [1] 22.4% | [2] 16.2% | [3] 27.9% | [4] 47.8% | [5] 57.1% | [6] 36.9% | [7] 52.5% | [9] 14.7%

CC(=O)O[C@H]1CC2CCC3C(CC[C@@]4(C)C3C[C@H]([N+]3(C)CCCCC3)[C@@H]4OC(C)=O)[C@@]2(C)C[C@@H]1N1CCCCC1 (stereo not given in full)
inactive: [1] 99.5% | [2] 110% | [3] 98.1% | [4] 110% | [5] 103% | [6] 106% | [7] 111% | [8] 112% | [9] 65% | [10] 103%

CC(O)(c1ccccc1)C(c1ccccc1)C1CCCCN1 (stereo not given)
inactive: [1] 101% | [2] 102% | [3] 101% | [4] 113% | [5] 97.9% | [6] 113% | [7] 80.5% | [8] 105% | [9] 107% | [10] 105%

C=C(C)[C@@H]1CCC[C@]2(COS(=O)(=O)c3ccc(C)cc3)CC[C@]3(C)[C@@H](CC[C@@H]4[C@@]5(C)CCCNC(C)(C)[C@@H]5CC[C@]43C)[C@@H]12
active: [1] -46.1% | [2] -14.8% | [3] -77.6% | [5] -64.4% | [7] -87.1% | [8] -87.7% | [10] -3.42%
inactive: [4] 63.3% | [6] 98.7% | [9] 61.4%

Cc1ccc(NC(=O)Cn2cc(CN3CCN(c4ccnc5cc(Cl)ccc45)CC3)nn2)cc1
inactive: [1] 60.2% | [2] 64.7% | [3] 89.8% | [4] 95.5% | [5] 76.6% | [6] 68.4% | [7] 91.1% | [8] 91.3% | [9] 83.2% | [10] 89.1%

C=CCOC(=O)Nc1cccn([C@H](Cc2ccccc2)C(=O)NCCC(C)C)c1=O
inactive: [1] 64.6% | [2] 85.9% | [3] 102% | [4] 117% | [5] 92.7% | [6] 103% | [7] 106% | [8] 119% | [9] 103% | [10] 93.1%

COc1cc(OC)c(NC(=O)c2cc3ccccc3cc2O)cc1Cl
inactive: [1] 82.6% | [3] 41.5% | [4] 89% | [5] 41.4% | [6] 71.6% | [9] 31.1% | [10] 14.1%
active: [2] 7.51% | [7] 1.6% | [8] 2.27%

COc1ccc(Nc2ncc(Br)c(NCCCNC(=O)c3cccs3)n2)cc1
inactive: [1] 31.5% | [2] 27.3% | [3] 32.7% | [4] 60.6% | [5] 57.7% | [6] 49.2% | [7] 21% | [8] 26.6% | [9] 30.9% | [10] 46.5%

COc1ccccc1N1CCCCC1
inactive: [1] 112% | [2] 101% | [3] 110% | [4] 86.2% | [5] 109% | [6] 100% | [7] 101% | [8] 114% | [9] 101% | [10] 106%

Cc1cc(C(=O)O)c(C)n1-c1cccc(C(=O)O)c1
inactive: [1] 62.6% | [2] 107% | [3] 73.4% | [4] 66.4% | [5] 91.4% | [6] 105% | [7] 56.9% | [8] 121% | [9] 92.5% | [10] 72.1%

COC(=O)CC[C@@H]1O[C@@H](c2cccc(C(F)(F)F)c2)[C@@H](O)[C@H]1O
inactive: [1] 97.1% | [2] 109% | [3] 110% | [4] 97.1% | [5] 105% | [6] 97.8% | [7] 112% | [8] 99.4% | [9] 93.8% | [10] 108%

CC(=O)Oc1ccc(C)cc1C
inactive: [1] 102% | [2] 102% | [3] 110% | [4] 102% | [5] 105% | [6] 106% | [7] 114% | [8] 111% | [9] 109% | [10] 108%

O=C(Cn1cc(CSc2nc3ccccc3o2)nn1)Nc1ccc(F)cc1F
inactive: [1] 109% | [2] 114% | [3] 103% | [4] 110% | [5] 108% | [6] 124% | [7] 114% | [8] 119% | [9] 107% | [10] 101%

COc1ccc(/C=C(\C#N)n2nnc3ccc(Cl)cc32)cc1
inactive: [1] 29.9% | [2] 67.8% | [3] 48.8% | [4] 92% | [5] 71.6% | [6] 108% | [7] 59.5% | [9] 74.4% | [10] 39.3%
active: [8] -18.4%

O=C(/C=C(/C=C/c1ccc2[nH]ccc2c1)OB(F)F)/C=C/c1ccc2[nH]ccc2c1
active: [1] 2.78% | [2] -31.2% | [3] -29.9% | [5] 2.28% | [7] 5.09% | [8] -16.2%
inactive: [4] 15.4% | [6] 13.6% | [9] 31.4% | [10] 14.3%

O=C(Nc1nc2ccccc2s1)c1ccc(F)cc1
inactive: [1] 98.4% | [2] 88.5% | [3] 109% | [4] 101% | [5] 85.4% | [6] 108% | [7] 88.9% | [8] 104% | [9] 140% | [10] 95.7%

COC(=O)c1nc(-c2ccc(C)cc2)oc1S(=O)(=O)c1cccc(OC)c1
inactive: [2] 94.2% | [3] 93% | [4] 92.1% | [5] 107% | [6] 105% | [7] 81.5% | [8] 77.8% | [9] 110% | [10] 103%
active: [1] 0.69%

Cc1c(O)cc(-c2cnc(Nc3ccccc3)s2)c(O)c1C
inactive: [1] 87.4% | [2] 82.5% | [3] 94% | [4] 111% | [5] 84.8% | [6] 94.5% | [7] 79.2% | [8] 102% | [9] 87.5% | [10] 96.5%

CCOC(=O)c1cc(C(=O)c2cc(OC)c(OC)c(OC)c2)n2ncccc12
active: [8] -15.2% | [10] 3.34%
inactive: [1] 18.3% | [2] 19.3% | [3] 30.4% | [4] 63.1% | [5] 62.4% | [6] 26.4% | [7] 47.2% | [9] 31.1%

CCCCNC(=O)Oc1ccc(/C(=C(/C)Cc2ccc(OC)cc2)c2ccc(OCCN(CC)CC)cc2)cc1
inactive: [1] 16.7% | [2] 66.3% | [3] 86.9% | [4] 82% | [5] 80.3% | [6] 97% | [7] 93.7% | [8] 82% | [9] 76.9% | [10] 91.1%

Reference: PubChem BioAssay (NCI)
